DPM-DC inhibit: S. pneumoniae DPM-DC inhibition. 0.49% of 65,000 active. calls only at 10 µM. purified DPM-DC, PK/LDH coupled NADH fluorescence. AID 556;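 active = the 320 compounds with the highest percent inhibition in the single-dose primary screen, excluding strongly autofluorescent ones, cut at about 32% in these data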;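 note: kinetic rate of NADH fluorescence loss reporting ADP formed by the decarboxylase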
Autofluor 339: intrinsic fluorescence of library compounds, ex339/em460 – biochemical, MLSMR library, data from DPM-DC assay, artefact control, profiling panel | compound autofluorescence, ex339/em460 nm, NADH buffer; stronger effect = higher value; 1 = no-compound wells, NADH background | fluorescence fold increase at 10 µM | 5.5% of 65,000 active | AID 709;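 active = at 10 µM, mean starting fluorescence two-fold or more over control wells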;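 note: signal is the first read of a kinetic run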
Spn PMK inh: inhibitors of Streptococcus pneumoniae phosphomevalonate kinase | purified PMK, PK/LDH-coupled NADH absorbance 340 nm | inhibition, % at 10 µM | 0.49% of 65,000 active;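 active = top-ranked compounds by inhibition in the single 10 µM screen, taking a fixed number of the strongest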
Spn MK inh: S. pneumoniae mevalonate kinase inhibition; inhibition, % at 10 µM; purified MK, PK/LDH-coupled NADH absorbance 340 nm; 0.48% of 65,000 active;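 active = ranked among the strongest by inhibition in the single 10 µM screen, a fixed top-ranked set picked for dose follow-up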
Abs 340nm: compound absorbs light at 340 nm; 65,000 tested, under 10 active; compound absorbance at 340 nm, fold over control; AID 708; fold change at 10 µM;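 active = at 10 µM dose, initial 340 nm absorbance at least 2 fold that of control wells; inactive = change under 2 fold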;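 note: initial absorbance extrapolated from kinetic A340 decline of NADH oxidation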
NADH enzymes: inhibition of NAD/NADH coupling enzymes, library profiling | IC50, µM (titrated, usually from 10 µM) | coupled PK/LDH NADH assays, four targets | 0.02% of 65,000 active;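 active = single-dose screening hits from any of four coupled enzyme assays that gave an IC50 when retested across doses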;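 note: the DPM-DC format reads NADH fluorescence rather than 340 nm absorbance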
Large screens that a line does not name were inactive; ! = not confirmed by another sample. Compounds with a hit are over-represented: about 6.8% of the library has one in this group of screens.

O=c1c2ccccc2nc2n1CCN2Cc1ccc(Cl)cc1	Autofluor 339 2.2 (not shown: DPM-DC inhibit)
N#Cc1c(-c2cccs2)cc(-c2cccnc2)nc1N	Autofluor 339 3.8 (not shown: DPM-DC inhibit)
COc1ccc(OC)c2c(N3CC(C)OC(C)C3)cc(C(F)(F)F)nc12 (stereo not given)	Autofluor 339 2.13
c1ccc2c(c1)NC1(CCCC1)n1c-2nc2ccccc21	Autofluor 339 5 (not shown: DPM-DC inhibit)
CCc1c(C)c2ccc(OCC(=O)N(C)C)c(C)c2oc1=O	Autofluor 339 3.5 (not shown: DPM-DC inhibit)
C=CCN(C)CCCNC(=O)/C=N/O	none
CCOC(=O)c1sc2c(c1C)C(c1cccs1)C1=C(CCCC1=O)N2 (stereo not given)	Autofluor 339 4.79 (not shown: DPM-DC inhibit)
Cc1ccc(NS(=O)(=O)c2cccc(C(=O)n3ncc(C#N)c3N)c2)c(C)c1	none
CCOc1ccccc1N1CCN(Cc2cccc(OC)c2OC)CC1	Spn MK inh 49.0
CCOC(=O)c1c(-c2ccc(OC)cc2)nc2nonc2c1N	none
CNc1oc(-c2ccccc2)nc1C#N	Autofluor 339 2.1 (not shown: DPM-DC inhibit)
CCCCCCSC1=C(C#N)C(c2ccc(O)cc2)CC(=O)N1 (stereo not given)	none
C=CCn1cc(C(=O)NCCCOC)c(=O)c2cc(S(=O)(=O)N(CC)CC)ccc21	none
COc1ccc(CNc2nc3nc(C)cc(C)n3n2)cc1OC	none
Cc1ccnc(N2CCC(C(=O)Nc3ccc(Oc4ccccc4)cc3)CC2)n1	Spn PMK inh 29.0
COC(=O)c1[nH]c2ccc(C)cc2c1NC(=O)CN1CCN(Cc2ccccc2)CC1	Autofluor 339 2.92
CCOc1ccc(-n2nc(C(=O)N3CCOCC3)c3ccccc3c2=O)cc1	none
COc1ccccc1C(=O)Nc1ccc2oc(-c3ccc(F)cc3)nc2c1	Autofluor 339 2.2 (not shown: DPM-DC inhibit)
Cc1coc2c(C)c3oc(=O)c4c(c3cc12)CCC4	none
CN1CCN(CCCNC(=O)Cn2ncc3c4ccccc4n(C)c3c2=O)CC1	none
CC(C)OCCCNC(=O)CN1C(=O)CC(C)(C)S(=O)(=O)c2ccccc21	Spn MK inh 44
COc1ccc2cc3cc(C(=O)NCc4ccccn4)oc3nc2c1	Autofluor 339 5.07 (not shown: DPM-DC inhibit)
Cc1ccc(-c2nc3cc(NC(=O)C(C)C)ccc3o2)cc1C	Autofluor 339 3 (not shown: DPM-DC inhibit)
C/C=C(\C)c1nnc(NC(=O)c2ccco2)s1	none
CCC1c2ccc(C)n2CCN1C(=O)Nc1ccccc1C(=O)OC (stereo not given)	Autofluor 339 2.5
COC(=O)c1c(NC(=O)c2ccc(Br)s2)sc2c1CCC2	none
CCOc1cc(C(=O)NC(C)c2ccncc2)cc(OCC)c1OCC (stereo not given)	none
CCOC(=O)Cc1c(C)c2ccc(N(CC)CC)cc2oc1=O	Autofluor 339 4.4 (not shown: DPM-DC inhibit)
CC1(C)Cc2ccccc2-c2nc(NCCO)n(-c3ccccc3)c(=O)c21	Autofluor 339 2.2 (not shown: DPM-DC inhibit)
CCn1c(SCC(=O)NCCc2ccc(F)cc2)nnc1-c1cccs1	none
CCOc1ccc2[nH]c(=O)c(C(c3nnnn3CC3CCCO3)N3CCc4ccccc4C3)cc2c1 (stereo not given)	Spn PMK inh 28.0
CN(C)c1cc(NC(=O)CN2CCOCC2)c2ccccc2n1	none (not shown: DPM-DC inhibit)
COc1ccc(-c2nn3c(-c4ccco4)nnc3s2)cc1OC	DPM-DC inhibit active
Cc1onc(-c2ccccc2)c1C(=O)Nc1nnc(-c2ccncc2)s1	Autofluor 339 3.8 (not shown: DPM-DC inhibit)
Cc1csc(=O)n1CCC(=O)O	none
COc1ccc(S(=O)(=O)Cc2ccc(C(=O)NCCCN(C)c3ccccc3)o2)cc1	none
Cc1ccccc1Cc1c(C)nc2c(C(=O)NCc3ccco3)cnn2c1C	Autofluor 339 3.3
O=C(O)c1cc(-c2ccncc2)nc2ccc(S(=O)(=O)N3CCOCC3)cc12	none
C=CCNS(=O)(=O)c1cccc2cc(C(=O)O)c(O)cc12	Autofluor 339 2.3
c1ccc2c(NC3CCCC3)nnc(NC3CCCC3)c2c1	Autofluor 339 2.1
N=c1c(C(=O)NCc2ccccc2)cc2c(=O)n3ccccc3nc2n1Cc1ccco1	none
Cc1ccc(NC(=O)CS(=O)(=O)c2c[nH]c3ccccc23)c(C)c1	none
Cc1ccc(S(=O)(=O)Nc2cc(C(=O)NCCN3CCCC3)ccc2N2CCCCC2)cc1	none
c1ccc(-c2nc3ccccc3o2)nc1	none
COc1ccc(Oc2c(C)oc3c(CN(C)C)c(O)ccc3c2=O)cc1	Autofluor 339 3.9 (not shown: DPM-DC inhibit)
Cn1c(C(=O)N2CCc3ccccc32)cc2c(=O)n3ccccc3nc21	none
COc1ccccc1NC(=O)CSc1nnc(CNC(=O)COc2ccc(Cl)cc2)o1	none
Cc1ccc(Cc2c(C)nc3c(C(=O)O)cnn3c2C)cc1	none
CC(C)C(=O)Nc1ccc(-c2nc3cccnc3o2)cc1	Autofluor 339 2.45 (not shown: DPM-DC inhibit)
O=S(=O)(NCCc1csc(-c2cccnc2)n1)c1ccc(Cl)s1	none
CCOc1ccc(Nc2nc(Cc3nnc(SCC(=O)NCC4CCCO4)n3C)cs2)cc1 (stereo not given)	none
Cc1c(OCc2nn[nH]n2)ccc2c3c(c(=O)oc12)CCC(C)C3 (stereo not given)	Autofluor 339 3.8 (not shown: DPM-DC inhibit)
CCOc1ccc2nc(Nc3nc4c(c(=O)[nH]3)CCC4)nc(C)c2c1	none
CCOC(=O)N1CCN(C(=O)c2cn(CC(C)C)c(=O)c3c2c2ccccc2n3C)CC1	Autofluor 339 4.2 (not shown: DPM-DC inhibit)
O=C(c1cc(-c2ccccc2)nc2ccccc12)N1CCOCC1	none
CCOC(=O)c1ccccc1NC(=O)c1ccc(Cl)c(S(=O)(=O)N2CCOCC2)c1	none
CCOC(=O)c1sc(=NC(=O)c2ccc(S(=O)(=O)N3CC(C)OC(C)C3)cc2)n(C)c1C (stereo not given)	Autofluor 339 3.89
CCOC(=O)c1sc(NC(=O)CCn2nnc3ccccc32)c(C(=O)OCC)c1C	none
CCn1c(/C=N/n2cnnc2)nc2ccccc21	Autofluor 339 2.1 (not shown: DPM-DC inhibit)
Cc1ccc2cc3cc(C(=O)NCCCN4CCc5ccccc5C4)oc3nc2c1	Autofluor 339 5.1 (not shown: DPM-DC inhibit)
Cc1csc(C(C#N)C(=O)c2cc3ccccc3o2)n1 (stereo not given)	none
Cc1cc(C)n(-c2nc(NCCO)c3c4c(sc3n2)CCCC4)n1	none
COc1ccc(NC(=O)N(CCN2CCCC2)Cc2cc3cc(OC)c(OC)cc3[nH]c2=O)cc1	Autofluor 339 2.08
CCN(CC)CCNC(=O)c1ccc2c(=O)n(CCc3ccccc3)c(=O)[nH]c2c1	none
CC1(C)Cc2nc3oc4c(N(CCO)Cc5ccccc5)ncnc4c3cc2CO1	Autofluor 339 2.4
Cc1ccc(NC(=O)N2CCC(c3nc4c(nnn4Cc4cccc(Cl)c4)c(=O)[nH]3)CC2)cc1	none
CCOC(=O)CSc1nc(-c2ccc(OC)cc2)ns1	none
O=C(CC1Nc2ccccc2NC1=O)NC1CCCCC1 (stereo not given)	Autofluor 339 2
Cc1ccc2[nH]c(C(=O)O)c(NC(=O)CN3CCN(c4cccc(C)c4C)CC3)c2c1	none
CC(=O)c1sc2nc(-c3cccs3)cc(C(F)(F)F)c2c1N	none
